# According to ChEMBL document CHEMBL3988442, “University of Dundee, Small-Polar-MMV Screening Library” (2021):
# In all, about 38,000 compounds went through this assay and about 1,200 (3.2%) showed an effect of 50% or more. The median lay at about -58%. This is one part of a sample in which strong results are shown more often than they occur.
# System: Plasmodium falciparum
# Assay: Calibr Malaria Delayed Death Assay SOP
# Type: functional, organism-based
# Design: scale not given: in the data most compounds retested in dose-response had high values
# Conditions: concentration 4.99e-06 (unit not given; other assays of the set use mol/L)
row,Compound,Percent Effect [%]
1,CN1CCC2(CC1)CCN(C(=O)c1onc3ccccc13)C2,-111.7
2,CCCOC1CCCN(c2ccnc(C(=O)NCc3ccco3)c2)C1 (centres undefined),63.16
3,COCCNC(=O)C1CN(C(N)=O)Cc2ccnn2C1 (centres undefined),-83.21
4,COC(=O)c1cccc(C(=O)N(C)Cc2cccc(F)c2)c1,-135.6
5,O=C(NCCOc1ccc(Cl)cn1)Nc1nccs1,-1.653
6,Cn1ccnc1CNC1CCCOc2c1ccc1ccccc21 (centres undefined),76.31
7,COc1cccc(C(=O)N2CCCC(CNS(C)(=O)=O)C2)c1 (centres undefined),-46.69
8,Cc1cc(CS(=O)(=O)NC2CCCCC2)on1,-56.68
9,COc1ccc(CNc2nc(N3CCOCC3)ns2)cc1,-61.76
10,Cc1cccc(NC(=O)N2CC(C(=O)NC(C)C)C3(CCOCC3)C2)c1 (centres undefined),-4.046
11,N#CCCN(Cc1ccco1)C(=O)CN1CCCC1c1cccs1 (centres undefined),2.269
12,CN1CCCN(c2ccc(F)cc2CNC(=O)c2ccsc2)CC1,59.32
13,CCOc1cc(CN(C)CCCO)ccc1OC(F)F,-85.19
14,CS(=O)(=O)CCOc1nc(-c2ccccc2Cl)no1,-35.46
15,CN(C)C(=O)COCC1CN(C2CCC2)Cc2ncn(C)c21.O=C(O)C(F)(F)F.O=C(O)C(F)(F)F (centres undefined),-81.18
16,CCc1cnc(N)nc1NC(C)c1cnn(C)c1 (centres undefined),-61.87
17,Cc1ccc(N2CCc3sc(C(=O)NCCN4CCCC4)cc32)nn1,-55.34
18,CC(=O)N(C)Cc1cccc(NC(=O)c2cnn(C)c2C)c1,-25.31
19,Cc1cc(CN2CCC(CNS(=O)(=O)c3ccccc3Cl)CC2)c(C)o1,52.45
20,CCS(=O)(=O)N1CC(c2nc(-c3ccsc3)no2)C1,-143.6
21,CC(NCc1ccc(F)cc1)c1ccc2[nH]c(=O)[nH]c2c1 (centres undefined),-45.16
22,Cn1nc(CN2CCCCC2)c2c1CN(C(=O)c1ccccc1)C2,-57.34
23,Cc1cccc(C(=O)N2CC[C@@H]3CN(c4ncccn4)CCO[C@@H]3C2)c1,3.612

row,Compound,Percent Effect [%]
1,CCC[C@H]1CN(S(=O)(=O)c2cc(C)ccc2C)C[C@@H]1N,67.41
2,CO[C@H]1CCN(Cc2c(C)noc2C)[C@@H]2CN(Cc3cccnc3)C[C@H]12.O=C(O)C(F)(F)F.O=C(O)C(F)(F)F.O=C(O)C(F)(F)F,-19.09
3,Cc1nnc(C(C)NCC2(c3ccc(Cl)cc3)CCCC2)o1 (centres undefined),-5.972
4,Nc1nc2c(c(NC(=O)Nc3ccc(Cl)c(Cl)c3)n1)CCCC2,-65.1
5,COc1ccc(-n2ccc(C(=O)NCCN3CCCCC3C)n2)cc1 (centres undefined),-78.7
6,Cc1nc2c(c(NCC(c3ccccc3C)N(C)C)n1)CCNC2 (centres undefined),-11.95
7,CCN(CC)c1nc(C)cc(C(=O)Nc2cnn(CC)c2)n1,-148
8,CNCC(=O)N1CCCC1c1cncc(Oc2ccc(F)cc2)n1.Cl (centres undefined),68.33
9,Cc1oc(-c2nc(C#N)c(NC(C)C)o2)cc1S(=O)(=O)N1CCCC1,-121.8
10,O=C(CCc1ccco1)NS(=O)(=O)N1CCOc2ccccc21,-129.3
11,CCc1cnc(N)nc1N1CCCC2(CCOCC2)C1,-153.3
12,O=C(C1CCOC1)N1CCN(Cc2ccncc2)c2ncccc2C1 (centres undefined),-72.96
13,CSCCCN1C[C@H](NC(=O)c2cc(C3CC3)on2)[C@@H](C2CC2)C1,21.88
14,CC1(NC(=O)Cc2csc(-c3cccc(Cl)c3)n2)CCS(=O)(=O)C1 (centres undefined),-114.6
15,CCN(CC)CCn1cnc(-c2ccccc2)c1-c1ncc[nH]1,-50.85
16,COc1ccc(CN(C)CCS(=O)(=O)c2ccc(Cl)cc2)cc1OC,-60.68
17,COCCn1ccc2c(C(=O)Nc3nc4c(s3)CCC4)cccc21,-233.3
18,COc1ccc(N2CCC(N3CCOC(C(F)(F)F)C3)CC2)cc1 (centres undefined),-105.9
19,CC(C)c1nn(C)c(Cl)c1CNCCn1cccn1,8.083
20,c1cnn(C2CN(c3nc(-c4ccncc4)nc4c3CCC4)C2)c1,-81.86
21,Cc1nn(C)c(N(C)C)c1CNCC(O)c1ccccc1 (centres undefined),-52.78
22,Cn1ccnc1SCCNC1CCN(c2nc3ccccc3s2)CC1,58.02
23,CC(Cn1cccn1)NC(=O)N1CCN(Cc2ccco2)CC1 (centres undefined),-74.02

row,Compound,Percent Effect [%]
1,CCc1ccc(-c2cc(C(F)(F)F)nc(N3CCC(N)CC3)n2)cc1,81.95
2,CC(Cn1cccn1)NC(=O)N(C)Cc1ccsc1 (centres undefined),-57.89
3,CCn1nccc1CNc1[nH]cnc2nncc1-2,-100.3
4,CN1[C@H](Cn2cccn2)C[C@@H]2CN(Cc3cccs3)CC[C@@H]21.O=C(O)C(F)(F)F.O=C(O)C(F)(F)F.O=C(O)C(F)(F)F,75.74
5,CCOc1cccc(CNC(C)c2ccc(-n3ccnc3)cc2)c1O (centres undefined),74.87
6,CC(NCC1CCN(CCO)CC1)c1ccc(OC(F)(F)F)cc1 (centres undefined),93.49
7,Cn1ccnc1CN1CCN(CC(=O)NCc2ccccc2F)CC1,-19.05
8,CCS(=O)(=O)N1CCCn2c(nc(CN3CCCC3)cc2=O)C1,-41.77
9,CCc1ccsc1C(=O)N1CCN(C(=O)CC(F)(F)F)CC1,-98.82
10,Cc1csc(NC(=O)[C@@H]2C[C@H]3[C@H](CCN3S(C)(=O)=O)O2)n1,-110.3
11,Cc1csc2c(N3CCC(Cn4cc(C(C)(C)O)nn4)CC3)ncnc12,-16.92
12,C[C@@H](O)CNC(=O)c1nc(Cc2c(Cl)cccc2Cl)no1,-61.62
13,COc1ncc(-c2cc(NC3CCCC3)nc3[nH]ccc23)c(OC)n1,74.29
14,CN(Cc1nnc(C2CC2)n1C)S(=O)(=O)Cc1ccccc1F,-39.05
15,O=S(=O)(CCNCc1cccc2c1OCCO2)N1CCOCC1,10.69
16,O=C(CN1CCS(=O)(=O)CC1)NCc1ccccc1F,-87.27
17,COc1cccc(CNC2CCCOc3cc(C)ccc32)n1 (centres undefined),67.49
18,Cc1ccc(CN(C)C(=O)c2n[nH]c(N)c2-c2ccccc2)o1,-66.55
19,Cc1ccc2nc(C3CCCN3C(=O)c3cc(=O)[nH]c(=O)[nH]3)[nH]c2c1 (centres undefined),-24.73
20,CN(C)CCN1CCO[C@H]2CN(Cc3ccccn3)C[C@H]21.O=C(O)C(F)(F)F.O=C(O)C(F)(F)F.O=C(O)C(F)(F)F.O=C(O)C(F)(F)F,8.318
21,O=C(Nc1ccccc1)[C@H]1C[C@@H]2CN(C(=O)Nc3ccccc3)C[C@H]1O2,18.72
22,NC(=O)CCC1CCCN(c2ccnc3cc(F)ccc23)C1 (centres undefined),82.57
23,CN(C)CCNCC1CCOC(C)(C)C1 (centres undefined),-38.44
